Laboratory results: the supplement of paper PMC12636033
± gives the standard deviation of the averaged measurements. Over roughly 33,000 sequences, “E-score (rank enrichment, -0.5 to 0.5)” has its median near -0.0028; the highest 2% begin near 0.23. Shown is part of a subset that was picked to be rich in the highest values.

tested on: 2Sb-muMax20 (muMax20 with two 1,3-bis(methyl)benzene Cys staples, A13C/A17C and Q88C/A92C, C-terminal Lys); assay: PBM 8-mer E-score (E-score (rank enrichment, -0.5 to 0.5)); higher = stronger preferential binding
Procedure: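 Protein binding microarray (universal PBM chip covering all 10-mers in fixed probe flanks) with chemically synthesized human Max(13-93) bHLH-LZ analogs (not full-length Max) bearing noncanonical residues (hArg, Tha, Aib, Nle at 65) and aromatic Cys staples. Read-out per 8-mer (and its reverse complement): E-score (rank-based enrichment, -0.5 to 0.5) and Z-score of median probe intensity.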

Row | Sequence | PBM 8-mer E-score
1 | AATAGAGC | 0.0926 ± 0.04
2 | AGGAGGTC | -0.222 ± 0.015
3 | CAATACAC | 0.0179 ± 0.049
4 | CATCCTGG | -0.145 ± 0.035
5 | AAGTGCCC | 0.0017 ± 0.086
6 | AGCCACAC | 0.111 ± 0.045
7 | ACACGTGA | 0.3874 ± 0.0005
8 | GAATTATA | 0.141 ± 0.061
9 | CGCCTCAA | 0.0117 ± 0.0089
10 | TGCCCCCA | 0.0887 ± 0.0026
11 | AAAGTTTC | -0.0128 ± 0.036
12 | ATCAATTC | 0.0558 ± 0.082
13 | AATAGCAC | 0.0775 ± 0.071
14 | ATTGGGAA | 0.192 ± 0.0077
15 | AATATTCT | 0.133 ± 0.011
16 | GATGCGAC | 0.0229 ± 0.095
17 | TTCCTCAA | -0.0714 ± 0.003
18 | AAATAGAG | 0.114 ± 0.056
19 | CCATGTTA | 0.111 ± 0.079
20 | AGACAATC | 0.113 ± 0.029
21 | CCGCCCAA | -0.0271 ± 0.08
22 | ACAGGAGC | -0.00133 ± 0.025
23 | AAGCAATC | 0.256 ± 0.026
24 | TACTTTCA | 0.0779 ± 0.057
25 | GAGTCGGA | -0.0932 ± 0.037
26 | AACTTTGT | 0.12 ± 0.0076

Row | Sequence | PBM 8-mer E-score
27 | CACACCTA | 0.251 ± 0.023
28 | TTCCCCAA | 0.32 ± 0.021
29 | CACTAGAG | -0.0261 ± 0.065
30 | ACCCAAAT | 0.277 ± 0.028
31 | TAGCCCAA | 0.0876 ± 0.027
32 | CGTCCACC | -0.0444 ± 0.07
33 | AATCATGA | 0.136 ± 0.035
34 | CAGGTCCG | -0.237 ± 0.054
35 | ACGTGTGA | 0.0598 ± 0.014
36 | ATACAGTC | -0.00634 ± 0.095
37 | ATTCAGAG | -0.21 ± 0.046
38 | CATCAATA | 0.0338 ± 0.066
39 | CGGACTAG | -0.0898 ± 0.0032
40 | ACCGCCAC | -0.106 ± 0.0018
41 | AGTATAAG | 0.272 ± 0.011
42 | ACTATATA | 0.285 ± 0.058
43 | CTATCTTC | 0.0336 ± 0.054
44 | GTATATAA | 0.119 ± 0.015
45 | CCTAATTA | 0.0703 ± 0.012
46 | TCACGTAA | -0.031 ± 0.021
47 | AATTAAGT | 0.24 ± 0.005
48 | ATAATTTG | 0.132 ± 0.036
49 | GTGCCGCA | -0.0229 ± 0.078
50 | CTCAGGTA | -0.158 ± 0.024
51 | AACTTCAA | 0.00863 ± 0.015
52 | CATGTTTC | 0.05 ± 0.033

Row | Sequence | PBM 8-mer E-score
53 | GACCCCAC | 0.0665 ± 0.09
54 | CGCTACCC | -0.0659 ± 0.038
55 | AAATTGCA | 0.0694 ± 0.01
56 | ATATTGAA | 0.0093 ± 0.059
57 | CGCCACGC | -0.118 ± 0.0025
58 | CATTAGCC | -0.0287 ± 0.08
59 | CGCATGCC | 0.141 ± 0.064
60 | TAATTATA | 0.262 ± 0.03
61 | AATTTAAA | 0.0161 ± 0.022
62 | GGCCCGAC | -0.223 ± 0.016
63 | GATAATAA | 0.191 ± 0.037
64 | AACATGCA | 0.203 ± 0.011
65 | AAGTGGGA | 0.281 ± 0.018
66 | GACTATTA | -0.0384 ± 0.062
67 | ATTATACG | 0.0799 ± 0.014
68 | GGAGAGTA | -0.0215 ± 0.08
69 | GGCGCAAC | -0.0786 ± 0.013
70 | AAGGTCTA | -0.00279 ± 0.068
71 | TCACGGGA | -0.0219 ± 0.047
72 | CTATATTA | 0.153 ± 0.015
73 | ATGCATTA | 0.311 ± 0.01
74 | CGACTCAC | -0.236 ± 0.04
75 | ATGCACTG | 0.062 ± 9.2e-05
76 | CCCAAATA | 0.24 ± 0.02
77 | ATGCATTC | 0.248 ± 0.054
78 | AAAACGAG | -0.00059 ± 0.034

Row | Sequence | PBM 8-mer E-score
79 | AGCTCTAG | -0.0829 ± 0.017
80 | CTTGGGCA | 0.0256 ± 0.03
81 | GTATTAAA | 0.177 ± 0.05
82 | TTGTACAA | 0.29 ± 0.033
83 | CTATCCCC | 0.121 ± 0.0091
84 | TGGGATAA | 0.0797 ± 0.017
85 | CTCCCCAA | 0.309 ± 0.072
86 | ATCTAGGG | 0.171 ± 0.013
87 | CCTTATTC | -0.00564 ± 0.062
88 | CCACAACA | 0.0344 ± 0.024
89 | ATAACATG | 0.192 ± 0.035
90 | CCATCGAG | -0.0349 ± 0.043
91 | AAACACAA | 0.153 ± 0.0061
92 | GAACGATA | 0.0756 ± 0.039
93 | TCACTGAA | 0.0386 ± 0.03
94 | CGTCAATA | -0.0166 ± 0.034
95 | CAATACAA | 0.234 ± 0.0058
96 | CTGCTCTC | -0.0222 ± 0.021
97 | CGTGTGAA | -0.155 ± 0.051
98 | CGAATCAG | -0.163 ± 0.065
99 | AAACAAAT | 0.262 ± 0.056
100 | ATGATCAG | -0.0255 ± 0.099
101 | ATCTTGTA | -0.0155 ± 0.031
102 | CCGTAGAG | -0.0843 ± 0.033
103 | GGAGGGAC | -0.162 ± 0.097
104 | ACGACGAC | -0.124 ± 0.0076

Row | Sequence | PBM 8-mer E-score
105 | GAAGGTAA | 0.0664 ± 0.084
106 | CCCATCAA | 0.12 ± 0.019
107 | CAGCCCAA | 0.0925 ± 0.0081
108 | CTAAGTAC | 0.0248 ± 0.0083
109 | ATCGCTCA | 0.0207 ± 0.008
110 | CCGTGGAG | -0.106 ± 0.074
111 | AAGTTCGG | -0.224 ± 0.029
112 | GACTGTCC | -0.111 ± 0.073
113 | AACATATG | 0.182 ± 0.013
114 | ATGAGGGG | 0.267 ± 0.0094
115 | GCCCCTCA | -0.0171 ± 0.064
116 | ACGCACAT | 0.235 ± 0.024
117 | ATATTTCC | -0.00852 ± 0.065
118 | CGCTATTA | -0.0606 ± 0.018
119 | TGTATACA | 0.259 ± 0.05
120 | TCCCCAAA | 0.372 ± 0.029
121 | AGTACGTA | 0.183 ± 0.018
122 | ACCCACCG | 0.0752 ± 0.014
123 | ATCTTAAC | 0.0878 ± 0.048
124 | CGGTACCC | -0.133 ± 0.015
125 | CGACGCAG | -0.238 ± 0.017
126 | GATGTTTA | 0.12 ± 0.03
127 | ATAAAGCA | 0.261 ± 0.077
128 | AACGATTG | -0.048 ± 0.0011
129 | CTTTATCC | 0.0138 ± 0.00086
130 | ATCGACGC | 0.0538 ± 0.027

Row | Sequence | PBM 8-mer E-score
131 | CTTGGGAA | -0.0626 ± 0.05
132 | ACTACGTC | 0.0847 ± 0.0011
133 | ATGAAATG | 0.277 ± 0.066
134 | TATGAATA | 0.211 ± 0.052
135 | AACCATAC | -0.0703 ± 0.11
136 | GGCCACGA | -0.0901 ± 0.0031
137 | TTCAGGAA | -0.0598 ± 0.038
138 | ATGGTAAC | 0.184 ± 0.066
139 | GAGTGCAC | -0.0155 ± 0.11
140 | AATCACTC | -0.0758 ± 0.076
141 | CAGTATTA | 0.28 ± 0.02
142 | ACCTATTC | -0.025 ± 0.024
143 | CGGTAGCA | 0.0259 ± 0.0084
144 | GGAAGTAA | 0.262 ± 0.0039
145 | GGCTACGA | -0.0832 ± 0.011
146 | CACGTGGA | 0.383 ± 0.029
147 | CCCCAACA | 0.256 ± 0.061
148 | GGGCCAGA | -0.122 ± 0.054
149 | AGACAATG | -0.0359 ± 0.045
150 | CCAACGTA | -0.0251 ± 0.052
151 | AGGGGTAA | 0.202 ± 0.014
152 | ATTGTCTA | 0.277 ± 0.0069
153 | CTCCCCTA | 0.182 ± 0.019
154 | GAAACAAC | 0.0094 ± 0.1
155 | AGTATTAC | 0.236 ± 0.075
156 | GTAATTAC | 0.2036 ± 0.0011

Row | Sequence | PBM 8-mer E-score
157 | AACTTGGA | 0.0353 ± 0.027
158 | GCCCGAAC | -0.0411 ± 0.062
159 | CCATGTGA | 0.109 ± 0.036
160 | CTATTTTA | 0.193 ± 0.048
161 | ACCCGTAA | -0.0543 ± 0.035
162 | ATTGGGCC | -0.04 ± 0.093
163 | ACGCGCGG | 0.178 ± 0.038
164 | AATATGGC | 0.221 ± 0.025
165 | TACAAATA | 0.166 ± 0.013
166 | GATAATAC | 0.234 ± 0.042
167 | GTATAAAC | 0.186 ± 0.0026
168 | CAACCCCA | 0.294 ± 0.051
169 | CGAACATC | 0.0524 ± 0.0016
170 | TATGGGGA | 0.28 ± 0.014
171 | GAATGCTA | -0.216 ± 0.036
172 | CAATGGTA | 0.0764 ± 0.11
173 | CCGATCGC | 0.0847 ± 0.035
174 | CAGGCAGC | -0.163 ± 0.015
175 | ACCTGATC | -0.0825 ± 0.031
176 | AAGCACAC | 0.0724 ± 0.00084
177 | ATCACGCA | -0.037 ± 0.094
